Measurements reported in the supplement of paper PMC7411054.
Where a name gives a salt, the structure may show the parent alone.

Assays:
Settings in all cases: treatment time: 24 h
A549-ACTB-RAB5A [1] = assay: phenotypically active (imaging signature differs from DMSO and reproducible) at any of 0.3-9 uM (binary (1 = active, 0 = inactive)); higher = active
Outline: (§1)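 The reporter lines, fifteen in total and built by gene editing in A549, HepG2 and WPMY1 cells, used BFP for segmentation alongside GFP and RFP/FusionRed markers. Each was treated at 0.3, 1, 3 or 9 µM for 24 h in four wells and then imaged live, with live-cell features normalised to solvent control wells. Deviation meant ≥3 of 4 wells beyond the 95th percentile of control Euclidean distances; reproducibility meant a median replicate Pearson correlation above the 95th percentile of non-replicates. Only conditions meeting both were scored as phenotypically active.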

A549-CANX-COX4 [2] = assay: as above
Outline: as §1

A549-GM130-SQSTM1 [3] = assay: as above
Outline: as §1

A549-TP53BP1-CLTA [4] = assay: as above
Outline: as §1

A549-TUBA1B-RELA [5] = assay: as above
Outline: as §1

HepG2-ACTB-RAB5A = assay: as above
Outline: as §1

HepG2-CANX-COX4 = assay: as above
Outline: as §1

HepG2-GM130-SQSTM1 = assay: as above
Outline: as §1

HepG2-TP53BP1-CLTA = assay: as above
Outline: as §1

HepG2-TUBA1B-RELA = assay: as above
Outline: as §1

WPMY1-ACTB-RAB5A = assay: as above
Outline: as §1

WPMY1-CANX-COX4 = assay: as above
Outline: as §1

WPMY1-GM130-SQSTM1 = assay: as above
Outline: as §1

WPMY1-TP53BP1-CLTA = assay: as above
Outline: as §1

WPMY1-TUBA1B-RELA = assay: as above
Outline: as §1

A549-ACTB-RAB5A [6] = assay: lowest phenotypically active concentration; higher = less potent
Outline: as §1

A549-CANX-COX4 [7] = assay: as above
Outline: as §1

A549-GM130-SQSTM1 [8] = assay: as above
Outline: as §1

A549-TP53BP1-CLTA [9] = assay: as above
Outline: as §1

A549-TUBA1B-RELA [10] = assay: as above
Outline: as §1

Cc1ccc(Cl)c(Nc2ccccc2C(=O)O)c1Cl [meclofenamic-acid]
inactive: phenotypically active (A549-ACTB-RAB5A [1]) 0 | phenotypically active (A549-CANX-COX4 [2]) 0 | phenotypically active (A549-GM130-SQSTM1 [3]) 0 | phenotypically active (A549-TP53BP1-CLTA [4]) 0 | phenotypically active (A549-TUBA1B-RELA [5]) 0 | phenotypically active (HepG2-ACTB-RAB5A) 0 | phenotypically active (HepG2-CANX-COX4) 0 | phenotypically active (HepG2-GM130-SQSTM1) 0 | phenotypically active (HepG2-TP53BP1-CLTA) 0 | phenotypically active (HepG2-TUBA1B-RELA) 0 | phenotypically active (WPMY1-ACTB-RAB5A) 0 | phenotypically active (WPMY1-CANX-COX4) 0 | phenotypically active (WPMY1-GM130-SQSTM1) 0 | phenotypically active (WPMY1-TP53BP1-CLTA) 0 | phenotypically active (WPMY1-TUBA1B-RELA) 0

CCCCN1C[C@H](O)[C@@H](O)[C@H](O)[C@H]1CO [Miglustat hydrochloride]
inactive: phenotypically active (A549-ACTB-RAB5A [1]) 0 | phenotypically active (A549-CANX-COX4 [2]) 0 | phenotypically active (A549-GM130-SQSTM1 [3]) 0 | phenotypically active (A549-TP53BP1-CLTA [4]) 0 | phenotypically active (A549-TUBA1B-RELA [5]) 0 | phenotypically active (HepG2-ACTB-RAB5A) 0 | phenotypically active (HepG2-CANX-COX4) 0 | phenotypically active (HepG2-GM130-SQSTM1) 0 | phenotypically active (HepG2-TP53BP1-CLTA) 0 | phenotypically active (HepG2-TUBA1B-RELA) 0 | phenotypically active (WPMY1-ACTB-RAB5A) 0 | phenotypically active (WPMY1-CANX-COX4) 0 | phenotypically active (WPMY1-GM130-SQSTM1) 0 | phenotypically active (WPMY1-TP53BP1-CLTA) 0 | phenotypically active (WPMY1-TUBA1B-RELA) 0

COc1cc2c(cc1OC)CC(=O)N(CCCN(C)C[C@H]1Cc3cc(OC)c(OC)cc31)CC2 [ivabridine]
inactive: phenotypically active (A549-ACTB-RAB5A [1]) 0 | phenotypically active (A549-CANX-COX4 [2]) 0 | phenotypically active (A549-GM130-SQSTM1 [3]) 0 | phenotypically active (A549-TP53BP1-CLTA [4]) 0 | phenotypically active (A549-TUBA1B-RELA [5]) 0 | phenotypically active (HepG2-ACTB-RAB5A) 0 | phenotypically active (HepG2-CANX-COX4) 0 | phenotypically active (HepG2-GM130-SQSTM1) 0 | phenotypically active (HepG2-TP53BP1-CLTA) 0 | phenotypically active (HepG2-TUBA1B-RELA) 0 | phenotypically active (WPMY1-ACTB-RAB5A) 0 | phenotypically active (WPMY1-CANX-COX4) 0 | phenotypically active (WPMY1-GM130-SQSTM1) 0 | phenotypically active (WPMY1-TP53BP1-CLTA) 0 | phenotypically active (WPMY1-TUBA1B-RELA) 0

Nc1c2c(nc3ccccc13)CCCC2 [tacrine]
inactive: phenotypically active (A549-ACTB-RAB5A [1]) 0 | phenotypically active (A549-CANX-COX4 [2]) 0 | phenotypically active (A549-GM130-SQSTM1 [3]) 0 | phenotypically active (A549-TP53BP1-CLTA [4]) 0 | phenotypically active (A549-TUBA1B-RELA [5]) 0 | phenotypically active (HepG2-ACTB-RAB5A) 0 | phenotypically active (HepG2-CANX-COX4) 0 | phenotypically active (HepG2-GM130-SQSTM1) 0 | phenotypically active (HepG2-TP53BP1-CLTA) 0 | phenotypically active (HepG2-TUBA1B-RELA) 0 | phenotypically active (WPMY1-ACTB-RAB5A) 0 | phenotypically active (WPMY1-CANX-COX4) 0 | phenotypically active (WPMY1-GM130-SQSTM1) 0 | phenotypically active (WPMY1-TP53BP1-CLTA) 0 | phenotypically active (WPMY1-TUBA1B-RELA) 0

CNCC[C@@H](Oc1ccccc1C)c1ccccc1 [atomoxetine]
inactive: phenotypically active (A549-ACTB-RAB5A [1]) 0 | phenotypically active (A549-CANX-COX4 [2]) 0 | phenotypically active (A549-GM130-SQSTM1 [3]) 0 | phenotypically active (A549-TP53BP1-CLTA [4]) 0 | phenotypically active (A549-TUBA1B-RELA [5]) 0 | phenotypically active (HepG2-ACTB-RAB5A) 0 | phenotypically active (HepG2-CANX-COX4) 0 | phenotypically active (HepG2-GM130-SQSTM1) 0 | phenotypically active (HepG2-TP53BP1-CLTA) 0 | phenotypically active (HepG2-TUBA1B-RELA) 0 | phenotypically active (WPMY1-ACTB-RAB5A) 0 | phenotypically active (WPMY1-CANX-COX4) 0 | phenotypically active (WPMY1-GM130-SQSTM1) 0 | phenotypically active (WPMY1-TP53BP1-CLTA) 0 | phenotypically active (WPMY1-TUBA1B-RELA) 0

NC[C@H](O)c1ccc(O)c(O)c1 [norepinephrine]
inactive: phenotypically active (A549-ACTB-RAB5A [1]) 0 | phenotypically active (A549-CANX-COX4 [2]) 0 | phenotypically active (A549-GM130-SQSTM1 [3]) 0 | phenotypically active (A549-TP53BP1-CLTA [4]) 0 | phenotypically active (A549-TUBA1B-RELA [5]) 0 | phenotypically active (HepG2-ACTB-RAB5A) 0 | phenotypically active (HepG2-CANX-COX4) 0 | phenotypically active (HepG2-GM130-SQSTM1) 0 | phenotypically active (HepG2-TP53BP1-CLTA) 0 | phenotypically active (HepG2-TUBA1B-RELA) 0 | phenotypically active (WPMY1-ACTB-RAB5A) 0 | phenotypically active (WPMY1-CANX-COX4) 0 | phenotypically active (WPMY1-GM130-SQSTM1) 0 | phenotypically active (WPMY1-TP53BP1-CLTA) 0 | phenotypically active (WPMY1-TUBA1B-RELA) 0

COc1cc2ncnc(Nc3ccc(O)c(Br)c3)c2cc1OC
3 µM: lowest phenotypically active concentration (A549-CANX-COX4 [7]) | lowest phenotypically active concentration (A549-GM130-SQSTM1 [8]) | lowest phenotypically active concentration (A549-TUBA1B-RELA [10])
inactive: phenotypically active (WPMY1-TUBA1B-RELA) 0
active: phenotypically active (A549-ACTB-RAB5A [1]) 1 | phenotypically active (A549-CANX-COX4 [2]) 1 | phenotypically active (A549-GM130-SQSTM1 [3]) 1 | phenotypically active (A549-TP53BP1-CLTA [4]) 1 | phenotypically active (A549-TUBA1B-RELA [5]) 1 | phenotypically active (HepG2-ACTB-RAB5A) 1 | phenotypically active (HepG2-CANX-COX4) 1 | phenotypically active (HepG2-GM130-SQSTM1) 1 | phenotypically active (HepG2-TP53BP1-CLTA) 1 | phenotypically active (HepG2-TUBA1B-RELA) 1 | phenotypically active (WPMY1-ACTB-RAB5A) 1 | phenotypically active (WPMY1-CANX-COX4) 1 | phenotypically active (WPMY1-GM130-SQSTM1) 1 | phenotypically active (WPMY1-TP53BP1-CLTA) 1
1 µM: lowest phenotypically active concentration (A549-ACTB-RAB5A [6]) | lowest phenotypically active concentration (A549-TP53BP1-CLTA [9])

O=c1ncn2nc(Sc3ccc(F)cc3F)ccc2c1-c1c(Cl)cccc1Cl
inactive: phenotypically active (A549-CANX-COX4 [2]) 0 | phenotypically active (A549-GM130-SQSTM1 [3]) 0 | phenotypically active (A549-TP53BP1-CLTA [4]) 0 | phenotypically active (A549-TUBA1B-RELA [5]) 0 | phenotypically active (HepG2-ACTB-RAB5A) 0 | phenotypically active (HepG2-CANX-COX4) 0 | phenotypically active (HepG2-GM130-SQSTM1) 0 | phenotypically active (HepG2-TP53BP1-CLTA) 0 | phenotypically active (HepG2-TUBA1B-RELA) 0 | phenotypically active (WPMY1-ACTB-RAB5A) 0 | phenotypically active (WPMY1-CANX-COX4) 0 | phenotypically active (WPMY1-GM130-SQSTM1) 0 | phenotypically active (WPMY1-TP53BP1-CLTA) 0 | phenotypically active (WPMY1-TUBA1B-RELA) 0
active: phenotypically active (A549-ACTB-RAB5A [1]) 1
9 µM: lowest phenotypically active concentration (A549-ACTB-RAB5A [6])

CC(C)NCCCC1(C(N)=O)c2ccccc2-c2ccccc21 [indecainide]
inactive: phenotypically active (A549-ACTB-RAB5A [1]) 0 | phenotypically active (A549-CANX-COX4 [2]) 0 | phenotypically active (A549-GM130-SQSTM1 [3]) 0 | phenotypically active (A549-TP53BP1-CLTA [4]) 0 | phenotypically active (A549-TUBA1B-RELA [5]) 0 | phenotypically active (HepG2-ACTB-RAB5A) 0 | phenotypically active (HepG2-CANX-COX4) 0 | phenotypically active (HepG2-GM130-SQSTM1) 0 | phenotypically active (HepG2-TP53BP1-CLTA) 0 | phenotypically active (HepG2-TUBA1B-RELA) 0 | phenotypically active (WPMY1-ACTB-RAB5A) 0 | phenotypically active (WPMY1-CANX-COX4) 0 | phenotypically active (WPMY1-GM130-SQSTM1) 0 | phenotypically active (WPMY1-TP53BP1-CLTA) 0 | phenotypically active (WPMY1-TUBA1B-RELA) 0

CCC(=O)OCC(=O)[C@@]1(OC(=O)CC)[C@@H](C)C[C@H]2[C@@H]3CCC4=CC(=O)C=C[C@]4(C)[C@@]3(Cl)[C@@H](O)C[C@@]21C [beclomethasone-dipropionate]
≤ 0.3 µM: lowest phenotypically active concentration (A549-ACTB-RAB5A [6]) | lowest phenotypically active concentration (A549-CANX-COX4 [7]) | lowest phenotypically active concentration (A549-GM130-SQSTM1 [8]) | lowest phenotypically active concentration (A549-TP53BP1-CLTA [9]) | lowest phenotypically active concentration (A549-TUBA1B-RELA [10])
active: phenotypically active (A549-ACTB-RAB5A [1]) 1 | phenotypically active (A549-CANX-COX4 [2]) 1 | phenotypically active (A549-GM130-SQSTM1 [3]) 1 | phenotypically active (A549-TP53BP1-CLTA [4]) 1 | phenotypically active (A549-TUBA1B-RELA [5]) 1
inactive: phenotypically active (HepG2-ACTB-RAB5A) 0 | phenotypically active (HepG2-CANX-COX4) 0 | phenotypically active (HepG2-GM130-SQSTM1) 0 | phenotypically active (HepG2-TP53BP1-CLTA) 0 | phenotypically active (HepG2-TUBA1B-RELA) 0 | phenotypically active (WPMY1-ACTB-RAB5A) 0 | phenotypically active (WPMY1-CANX-COX4) 0 | phenotypically active (WPMY1-GM130-SQSTM1) 0 | phenotypically active (WPMY1-TP53BP1-CLTA) 0 | phenotypically active (WPMY1-TUBA1B-RELA) 0

CCCc1nc(C(C)(C)O)c(C(=O)OCc2oc(=O)oc2C)n1Cc1ccc(-c2ccccc2-c2nnn[nH]2)cc1 [olmesartan-medoxomil]
inactive: phenotypically active (A549-ACTB-RAB5A [1]) 0 | phenotypically active (A549-CANX-COX4 [2]) 0 | phenotypically active (A549-GM130-SQSTM1 [3]) 0 | phenotypically active (A549-TP53BP1-CLTA [4]) 0 | phenotypically active (A549-TUBA1B-RELA [5]) 0 | phenotypically active (HepG2-ACTB-RAB5A) 0 | phenotypically active (HepG2-CANX-COX4) 0 | phenotypically active (HepG2-GM130-SQSTM1) 0 | phenotypically active (HepG2-TP53BP1-CLTA) 0 | phenotypically active (HepG2-TUBA1B-RELA) 0 | phenotypically active (WPMY1-ACTB-RAB5A) 0 | phenotypically active (WPMY1-CANX-COX4) 0 | phenotypically active (WPMY1-GM130-SQSTM1) 0 | phenotypically active (WPMY1-TP53BP1-CLTA) 0 | phenotypically active (WPMY1-TUBA1B-RELA) 0
